Source: PubChem BioAssay
FLuc modulator = firefly luciferase modulation, counter-screen for miR-21 project; purified FLuc, Km substrates, luminescence inhibition; Potency, µM (titrated, usually from 57.5 µM), for the others: at the top dose activity change, negative = inhibition, hits mostly inhibitors; actives 6.9% (n = 360,000); AID 588342;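 note: plate controls were vehicle for no effect and reference inhibitor for full effect; nearly all actives have a fitted effect of over 55% in size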
Target sequence (P08659 whole entry, looked up): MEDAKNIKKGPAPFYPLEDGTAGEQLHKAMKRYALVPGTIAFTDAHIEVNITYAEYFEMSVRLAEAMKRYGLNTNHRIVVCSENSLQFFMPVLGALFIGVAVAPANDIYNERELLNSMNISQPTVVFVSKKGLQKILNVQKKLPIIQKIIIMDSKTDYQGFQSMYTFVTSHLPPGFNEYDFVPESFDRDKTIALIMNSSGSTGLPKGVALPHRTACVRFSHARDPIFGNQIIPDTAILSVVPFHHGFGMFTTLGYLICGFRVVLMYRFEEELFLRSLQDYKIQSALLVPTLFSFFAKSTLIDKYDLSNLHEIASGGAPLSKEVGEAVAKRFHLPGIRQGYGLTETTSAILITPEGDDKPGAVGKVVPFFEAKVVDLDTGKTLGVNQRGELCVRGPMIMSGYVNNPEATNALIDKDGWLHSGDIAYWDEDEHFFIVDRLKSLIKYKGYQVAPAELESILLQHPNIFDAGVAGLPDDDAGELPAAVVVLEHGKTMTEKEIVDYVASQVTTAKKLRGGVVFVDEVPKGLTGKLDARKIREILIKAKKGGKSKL
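Purified P. pyralis luciferase, 10 nM final, with Km-level 10 uM D-luciferin and 10 uM ATP in 50 mM Tris acetate pH 7.5, 10 mM Mg acetate, 0.01% Tween-20, 0.05% BSA; 6-point qHTS titration about 60 µM downward; luminescence read.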
NPC1 promoter act = activates the NPC1 promoter. Huh7 NPC1 promoter luciferase reporter, 24 h. Potency, µM (top dose mostly 9.22 µM), for the others: at the top dose activation, most hits filed as activators. actives 2.4% (n = 320,000); note: % of control where 0% means no effect; nearly all actives have a fitted effect of over 60% in size
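Compounds in DMSO were transferred onto Huh7 NPC1-luciferase reporter cells pre-incubated 2 h; after 24 h at 37 °C, Amplite reagent was dispensed and luminescence recorded 10 min later.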
SMN2 splice up = enhancers of SMN2 splice variant expression. HEK293 SMN2-luciferase splicing reporter, luminescence, 30-36 h. Potency, µM (series often up to 46.1 µM), for the others: top-dose activity change, positive = activation, actives largely listed as activators. actives 2.8% (n = 210,000); note: % of control where 0% means no effect; nearly all actives have a fitted effect of over 55% in size
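HEK293 cells carry an SMN2 […]–luciferase reporter in which exon 7 inclusion puts luciferase in frame. Cells were plated 10-12 h before compound addition, then incubated 30-36 h at 37C. ONE-Glo luminescence was read; sodium butyrate at 4.5 mM final served as control.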
ELG1 genotox = induces genotoxicity in HEK293T cells with luciferase-tagged ELG1; HEK293T ELG1-luciferase reporter, luminescence, 16 h; Potency, µM (titrated, usually from 46 µM), for the others: at the top dose activity change, positive = activation, most hits filed as activators; actives 1.3% (n = 330,000); AID 504466; note: % of control where 0% means no effect; nearly all actives have a fitted effect of over 60% in size
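Genotoxicity was scored as increased ELG1-luciferase reporter signal, measured by ONE-Glo luminescence (30 min, room temperature). Compound or vehicle exposure of the HEK293T reporter cells lasted 16 hr at 37°C.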
Rab9 prom act = Rab9 promoter activation; Huh7 Rab9 promoter-luciferase reporter, luminescence, 24 h; Potency, µM (titrated, usually from 9.22 µM), inactives show at the top dose activation, negative = inhibition, usual class: activators; actives 2.8% (n = 320,000); AID 485297; note: % of control where 0% means no effect; nearly all actives have a fitted effect of over 60% in size
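Stable Rab9-luc Huh7, 1500 cells/well, 2 h settle; cmpd in DMSO, 24 h, 37 °C/5% CO2; luciferase reagent 10 min RT; luminescence.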
* marks the source's active call; other numbers are inactive results; ? = inconclusive; . = no result shown; [ ] = another dose, or the depositor's remark. Rows were chosen to be rich in hits. Some 7.5% of all compounds tested hit in one or more screens of this group. Calls come from the whole dose curve; as a rule, active = well fitted curve in the direction sought with a large enough effect; inconclusive = small, poorly fitted or top-dose-only effect, or another doubt; inactive = no such curve, though single readings can be large; an effect the other way counts as inactive or inconclusive. Potency is the fitted concentration of half-maximal effect.

SMILES	FLuc modulator	NPC1 promoter act	SMN2 splice up	ELG1 genotox	Rab9 prom act
C(=N\n1cnnc1)/c1cccc(OCCOc2ccccc2)c1	?	2.8µM*	11µM*	5%	1.4µM*
CCOC(=O)c1cc(-c2ccc(C)cc2)nc2nc(SC)[nH]c(=O)c12	4.8µM*	-2%	6%	-1%	-1%
CCOC(=O)c1[nH]c2ccc(OC)cc2c1NC(=O)CCN1CCCC(C)C1 (stereo not drawn)	-1%	0%	-5%	0%	3%
O=C(Nc1ccc2c(c1)CCC2)Nc1ccc(F)cc1F	?	1.3µM*	.	?	0.79µM*
Cc1cc(=O)[nH]c(SCCOc2ccc3c(c2)CCC3)n1	7.6µM*	.	13µM*	.	.
CCCCc1ccc(N2C(=NC(=O)C3CCCO3)SC3CS(=O)(=O)CC32)cc1 (stereo not drawn)	-2%	0%	.	-1%	-1%
Cc1ccc(-n2c(=S)[nH]c3sc4c(c3c2=O)CCc2ccccc2-4)cc1	6%	-1%	.	0%	2%
COc1ccc(-c2noc(Cc3ccccc3OC)n2)cc1	?	24%	-12%	?	22%
COc1ccc(Nc2nnc(SCC(=O)NC3CCS(=O)(=O)C3)s2)cc1 (stereo not drawn)	5.4µM*	22%	.	11%	23%
CC(=O)NCCNc1ccc([N+](=O)[O-])cn1	3%	-1%	13%	0%	1%
Cc1ccc(-n2nc3ccc(N)cc3n2)cc1C	0.48µM*	1.6µM*	.	0.92µM*	0.5µM*
Cc1ccc(OCC(=O)Nc2ccc3c(c2)CCC3)c([N+](=O)[O-])n1	27µM*	24%	17%	?	23%
S=C(NCc1ccncc1)Nc1ccc(Br)cc1Cl	-2%	-2%	.	-9%	-9%
Cc1nc2cc(-c3ccccc3)[nH]n2c(=O)c1C	13µM*	-35%	.	21µM*	?
CCC(=O)N1C2=C(c3ccccc3[C@@H]1CC(=O)Nc1ccc3ccccc3c1)[C@@H]1C(=O)N(c3ccccc3)C(=O)[C@@H]1[C@H](C)C2	.	.	-2%[9.22 µM]	.	.
Cc1ccc(C(=O)NNc2c3ccccc3nc3ccccc23)cc1	?	-4%	.	-28%	-5%
CCCCn1c(-c2ccccc2)cnc1SCC(=O)NCCc1ccc(OC)c(OC)c1	17µM*	-2%	28%	4%	2%
C=C(C)CSc1nc(N)c(C#N)c(-c2ccc(C)cc2)c1C#N	15µM*	.	2%	.	.
CC(C)C(NC(=O)c1ccccc1F)C(=O)OCC(=O)c1ccc(F)cc1 (stereo not drawn)	3µM*	1%	-2%	7%	?
COc1ccc(NC(=O)CSc2nnc(NC(=O)C3CCC3)s2)cc1	0%	3%	.	0%	14%
CCN1C(=O)CC(N2CCN(c3ccc(C(=O)c4ccccc4)cc3)CC2)C1=O (stereo not drawn)	19µM*	.	-14%	.	.
Cc1ccc2sc(NC(=O)c3cccc(N4C(=O)CCC4=O)c3)nc2c1C	1.9µM*	17%	.	2%	11%
Cc1ncc(CO)c(/C=N/NC(=S)Nc2ccc(C(C)C)cc2)c1O	13µM*	-7%	.	-2%	1%
O=C1c2ccccc2NC(c2ccccc2Cl)N1N=C1CCCCCC1 (stereo not drawn)	12µM*	-2%	-7%[1.84 µM]	?	-1%
O=C(O)CSc1c2c(nc3cc(C(=O)Nc4cccc(C(F)(F)F)c4)ccc13)CCC2	27µM*	-1%	.	0%	-3%
SMILES	FLuc modulator	NPC1 promoter act	SMN2 splice up	ELG1 genotox	Rab9 prom act
CSc1ncccc1C(=O)Nc1ncc(C)s1	-13%	9%	.	0%	-11%
COC(=O)c1cc(C(=O)Nc2ccc(S(N)(=O)=O)cc2)cc([N+](=O)[O-])c1	3%	-1%	-3%	-2%	10%
CC1C/C(=C/c2cccs2)C(=O)/C(=C/c2cccs2)C1 (stereo not drawn)	?	-1%	-16%	0%	8%
O=C(Nc1nccs1)c1cc2c(s1)-c1ccccc1OC2	1.7µM*	2µM*	10µM*	8.2µM*	3.2µM*
COCCN1CCN(C(=O)c2cc(COc3cc(C)ccc3C)on2)CC1	13µM*	?	.	?	2.2µM*
Cc1cc(C(=O)NC2CC(C)(C)Cc3c2cnn3-c2cccc(F)c2)n(C)n1 (stereo not drawn)	1%	1%	.	-7%	3%
COC(=O)C1=C(C(=O)OC)[C@@H]2N(C)c3ccccc3[C@@]23C[C@@H](C(=O)OC)N(S(=O)(=O)c2ccc4c(c2)OCCN4C)C3=N1	.	.	8%[9.22 µM]	.	.
CSc1c(-c2ccccn2)c(N)nn1C(=O)C1CC1	19µM*	0%	.	0%	0%
CC(C)c1nnc(NC(=O)CC(=O)Nc2ccccc2C(=O)O)s1	4.8µM*	2.5µM*	-17%	?	3.5µM*
O=C(O)CCc1nnc(SCC(=O)Nc2cccc(C(F)(F)F)c2)[nH]c1=O	?	-2%	-8%	3%	1%
CC[n+]1ccc(/C=C/c2ccc(N(C)C)cc2)c2ccccc21	24µM*	-38%	.	-7%	-61%
CCN1C(=O)/C(=C\c2ccncc2)SC1=S	-1%	-1%	.	0%	1%
CCc1ccc2ncc3c(-c4ccccc4)nn(-c4ccccc4)c3c2c1	-7%	.	-5%	.	.
CCN(C(=O)CCN1C(=O)/C(=C/c2ccccc2)SC1=S)C1CCS(=O)(=O)C1 (stereo not drawn)	24µM*	-18%	.	-8%	-22%
Cc1nonc1NCn1nnc2ccccc21	2%	3%	-1%	0%	-28%
COC(=O)c1cccc(NC(=O)CC2C(=O)NCCN2C(=O)Nc2cc(C)cc(C)c2)c1 (stereo not drawn)	-1%	0%	.	1%	8%
CC(C)(C)c1ccc(N2C(=N)SCC2=O)cc1	-18%	0%	.	-3%	-1%
CCOc1ccc(C(=O)N/N=C/c2cccc3cccnc23)cc1	6.7µM*	-27%	-4%	3%	-20%
COc1ccc(OC(=O)c2cc(-c3ccc4c(c3)OCCO4)on2)cc1	7.6µM*	.	.	.	.
Cc1ccc(S(=O)(=O)N2CCN(C(=O)CC(C)n3nc(C)c(Cl)c3C)CC2)cc1C (stereo not drawn)	-2%	0%	.	-1%	3%
CS(=O)(=O)N(CC(=O)O)Cc1ccccc1	.	.	-3%[9.22 µM]	.	.
COc1ccc(Cl)cc1NC(=O)NNC(=O)c1ccccn1	-9%	-4%	.	-5%	-1%
CC(=O)Nc1cccc(NC(=O)CSc2nnc(NC(=O)C3CC3)s2)c1	?	1%	.	10%	4%
COc1ccccc1-c1sc2cc3c(cc2c1C#CC1(O)CCCCC1)OCO3	-2%	8%	.	-2%	-2%
COc1cccc(C(=O)N2CCC(N3CC(C)OC(C)C3)CC2)c1 (stereo not drawn)	-1%	-2%	-22%	-1%	-1%
SMILES	FLuc modulator	NPC1 promoter act	SMN2 splice up	ELG1 genotox	Rab9 prom act
O/N=C\c1cnc(N2CCN(c3ccccc3)CC2)s1	17µM*	16%	.	?	?
COc1ccccc1-c1nc(-c2ccc(Br)o2)no1	1.9µM*	3.5µM*	?	?	0.89µM*
CCN(CC)c1ccc(/C=N/NC(=O)CC(C)C)cc1	?	11%	.	10%	19%
Cc1ccc(C)c(-c2nnc(NC(=O)c3ccco3)o2)c1	15µM*	0%	.	-7%	-2%
O=c1c2ccccc2nc(/C=C/c2ccccc2)n1CCCO	-15%	-5%	.	-1%	-2%
CC(=O)Nc1ccc(OCc2ccc3c(c2)OCO3)cc1	17µM*	0.63µM*	.	?	1.6µM*
